Our source for the Potency values is PubChem BioAssay (Tox21).

Assay [1] has as its target Acetylcholinesterase (Homo sapiens) (UniProt P22303). As to the kind of experiment: Acetylcholinesterase (AChE) small molecule antagonists: colormetric cell-based qHTS assay (AID 1347395). Further: nearly all actives have a fitted effect of over 30% in size. Further: potency means the concentration at half of the fitted maximal effect. In outline: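 AChE inhibition read colorimetrically via DTNB–thiocholine in SH-SY5Y cells. Compound 30 min, substrate 90 min, both 37 C.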
(Quantitative high-throughput screening tests each substance at several concentrations.)

Assay [2] shares this target. As to the kind of experiment: Acetylcholinesterase (AChE) small molecule antagonists: enzyme-based qHTS assay (AID 1347397). Further: nearly all actives have a fitted effect of over 55% in size. Further: potency means the concentration at half of the fitted maximal effect. Conditions: Potency: AChE enzyme activity inhibition; outcome: AChE enzyme activity inhibition. In outline:
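Tox21 library chemicals are tested in qHTS format against recombinant human AChE. The enzyme, dispensed at 50 mU/mL, sits with compound for 30 min at room temperature. A DTNB–acetylthiocholine cocktail follows, and colour is read after 10 min.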

Assay [3] has the same target. As to the kind of experiment: Acetylcholinesterase (AChE) small molecule antagonists: fluorescence cell-based qHTS assay (AID 1347398). Further: nearly all actives have a fitted effect of over 50% in size. Further: potency means the concentration at half of the fitted maximal effect. Conditions: Potency: AChE activity; outcome: AChE activity. In outline:
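Cellular AChE inhibition: SH-SY5Y cells treated with test chemical for 30 min at 37 C, then acetylthiocholine hydrolysis followed over 40 min at room temperature via thiocholine-reactive Thiolite Green fluorescence (490/520 nm).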

For assay [4] the target is unchanged. Briefly: Acetylcholinesterase (AChE) small molecule antagonists: enzyme-based qHTS assay with human liver microsomes (AID 1347399). Further: nearly all actives have a fitted effect of over 60% in size. Conditions: Potency: qHTS inhibition; outcome: qHTS inhibition. In outline: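 Recombinant human AChE (50 mU/mL in the enzyme mix) and human liver microsomes (0.25 mg/mL final) were preincubated with compound and NADPH (0.25 mg/mL final) for 30 min at 37 C. Acetylthiocholine/DTNB was then added; thiocholine was read colorimetrically after 10 min at room temperature.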

SMILES strings stand for the structures. Results filed as inconclusive are left out. Activity calls are given as the source filed them. The call rests on the fitted dose curve.

Acetylcholinesterase (Homo sapiens), sequence (P22303 whole entry, looked up): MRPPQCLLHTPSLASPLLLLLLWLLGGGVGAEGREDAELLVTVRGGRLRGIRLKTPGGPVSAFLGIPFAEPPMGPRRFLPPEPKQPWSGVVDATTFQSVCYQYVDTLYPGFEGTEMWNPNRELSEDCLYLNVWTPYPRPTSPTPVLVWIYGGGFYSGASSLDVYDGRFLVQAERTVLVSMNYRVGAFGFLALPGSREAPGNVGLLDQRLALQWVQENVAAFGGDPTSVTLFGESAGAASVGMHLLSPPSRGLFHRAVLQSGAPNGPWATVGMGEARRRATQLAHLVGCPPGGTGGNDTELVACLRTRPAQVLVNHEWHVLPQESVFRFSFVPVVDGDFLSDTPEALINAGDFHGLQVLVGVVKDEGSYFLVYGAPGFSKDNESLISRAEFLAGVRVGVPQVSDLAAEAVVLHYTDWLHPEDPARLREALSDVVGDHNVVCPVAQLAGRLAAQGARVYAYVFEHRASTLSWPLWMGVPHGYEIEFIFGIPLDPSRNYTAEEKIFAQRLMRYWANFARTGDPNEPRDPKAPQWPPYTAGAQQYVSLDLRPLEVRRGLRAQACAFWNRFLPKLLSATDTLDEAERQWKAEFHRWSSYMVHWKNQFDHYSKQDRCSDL

For `C=CC(=O)Nc1cc2c(Nc3ccc(F)c(Cl)c3)ncnc2cc1OCCCN1CCOCC1`, the Potency result in assay [1], in assay [2], in assay [3] and in assay [4] was “inactive” throughout.

`O=C(COc1ccc(Cl)cc1)N1CCN(Cc2ccc3c(c2)OCO3)CC1`: the Potency entry in assay [1], in assay [2], in assay [3] and in assay [4] was “inactive” in each case.

For the compound `O=c1[nH]c2ccccc2n1CCCN1CCN(C(c2ccccc2)c2ccccc2)CC1`, the Potency result in assay [1], in assay [2], in assay [3] and in assay [4] was “inactive” each time.

With `S=C(NC1CCCCC1)NC1CCCCC1`, the Potency entry in assay [1], in assay [2], in assay [3] and in assay [4] was “inactive” throughout.

For the compound `O=C(O)c1cc2ccccc2nc1C(=O)O`, the Potency entry in assay [1], in assay [2], in assay [3] and in assay [4] was “inactive” in each case.

As to `CCC(CO)(CO)CO`, the Potency result in assay [1], in assay [2], in assay [3] and in assay [4] was “inactive” each time.

Take `CC(=O)CCc1ccccc1`: the Potency entry in assay [1], in assay [2], in assay [3] and in assay [4] was “inactive” throughout.

As to `CCCCC(CC)COC(=O)COc1ccc(Cl)cc1Cl` (stereo unspecified), the Potency entry in assay [1], in assay [2], in assay [3] and in assay [4] was “inactive” in each case.

With `O=C(O)Cn1c(=O)n(Cc2ccc(Br)cc2F)c(=O)c2ccc(Cl)cc21`, the Potency result in assay [1], in assay [2], in assay [3] and in assay [4] was “inactive” throughout.

Take `CC(=O)OCCC(C)C`: the Potency result in assay [1], in assay [2], in assay [3] and in assay [4] was “inactive” throughout.

On to `CCCCNC(N)=O`, for which the Potency result in assay [1], in assay [2], in assay [3] and in assay [4] was “inactive” each time.

Turning to `OC[C@H]1O[C@@](CO)(O[C@H]2O[C@H](CO)[C@@H](O)[C@H](O)[C@H]2O)[C@@H](O)[C@@H]1O`, the Potency entry in assay [1], in assay [2], in assay [3] and in assay [4] was “inactive” throughout.

Turning to `CC(C)C/C=C(\C=O)c1ccccc1`, the Potency result in assay [1], in assay [2], in assay [3] and in assay [4] was “inactive” each time.

For the compound `S=c1nc[nH]c2nc[nH]c12`, the Potency result in assay [1], in assay [2], in assay [3] and in assay [4] was “inactive” each time.

On to `F[Si-2](F)(F)(F)(F)F`, for which the Potency result in assay [1], in assay [2], in assay [3] and in assay [4] was “inactive” throughout.

For `CC(C)(CCC(=O)O)C(=O)O`, the Potency result in assay [1], in assay [2], in assay [3] and in assay [4] was “inactive” each time.

In the case of `NC(=O)c1ccccc1N`, the Potency result in assay [1], in assay [2], in assay [3] and in assay [4] was “inactive” throughout.

In the case of `Oc1ccc(OCc2ccccc2)cc1`, the Potency result in assay [1], in assay [2], in assay [3] and in assay [4] was “inactive” in each case.

As for `CC(C)COC(=O)c1ccc(N)cc1`, the Potency result in assay [1], in assay [2], in assay [3] and in assay [4] was “inactive” each time.

Regarding `CC(O)CO` (stereo unspecified), the Potency result in assay [1], in assay [2], in assay [3] and in assay [4] was “inactive” each time.

Consider `CCCCCCOc1cc(C)c(O)c(C)c1C`, for which the Potency result in assay [1], in assay [2], in assay [3] and in assay [4] was “inactive” throughout.

For `CCCCC(CC)C(=O)OCCOCCOCCOC(=O)C(CC)CCCC` (stereo unspecified), the Potency entry in assay [1], in assay [2], in assay [3] and in assay [4] was “inactive” each time.

In the case of `NCCS(=O)(=O)O`, the Potency entry in assay [1], in assay [2], in assay [3] and in assay [4] was “inactive” each time.

Take `CCCCN1C[C@H](O)[C@@H](O)[C@H](O)[C@H]1CO`: the Potency result in assay [1], in assay [2], in assay [3] and in assay [4] was “inactive” each time.

As for `CCOC(=O)Oc1ccc(CCNC(=O)[C@H](CCSC)NC(C)=O)cc1OC(=O)OCC`, the Potency entry in assay [1], in assay [2], in assay [3] and in assay [4] was “inactive” throughout.

As for `CC(=O)NCc1c(I)c(NC(C)=O)c(I)c(C(=O)O)c1I`, the Potency result in assay [1], in assay [2], in assay [3] and in assay [4] was “inactive” each time.

`CC(COCC(C)OC(=O)c1ccccc1)OC(=O)c1ccccc1` (stereo unspecified): the Potency entry in assay [1], in assay [2], in assay [3] and in assay [4] was “inactive” in each case.

With `NC(=O)c1cccnc1`, the Potency entry in assay [1], in assay [2], in assay [3] and in assay [4] was “inactive” each time.

Regarding `O=C(NO)c1ccccc1`, the Potency result in assay [1], in assay [2], in assay [3] and in assay [4] was “inactive” each time.

In the case of `CCCCC(CC)COC(=O)c1ccc(O)cc1` (stereo unspecified), the Potency entry in assay [1], in assay [2], in assay [3] and in assay [4] was “inactive” throughout.

For `CC1(C)C(=O)N(Br)C(=O)N1Br`, the Potency result in assay [1], in assay [2], in assay [3] and in assay [4] was “inactive” throughout.

Consider `CCCS(=O)c1ccc2nc(NC(=O)OC)[nH]c2c1` (stereo unspecified), for which the Potency result in assay [1], in assay [2], in assay [3] and in assay [4] was “inactive” in each case.

`Nc1c(Cl)cc(Cl)cc1[N+](=O)[O-]`: the Potency entry in assay [1], in assay [2], in assay [3] and in assay [4] was “inactive” in each case.

With `CC(=O)OC(C)OC(=O)C(C)c1ccc(-c2ccccc2)c(F)c1` (stereo unspecified), the Potency result in assay [1], in assay [2], in assay [3] and in assay [4] was “inactive” in each case.

Consider `N#CCc1ccc(Cl)cc1Cl`, for which the Potency entry in assay [1], in assay [2], in assay [3] and in assay [4] was “inactive” throughout.

`COc1cc2c(cc1OC)-c1cc(=Nc3c(C)cc(C)cc3C)n(C)c(=O)n1CC2`: the Potency result in assay [1], in assay [2], in assay [3] and in assay [4] was “inactive” each time.

On to `CCN(CC)c1ccc(C(=O)c2ccccc2C(=O)O)c(O)c1`, for which the Potency result in assay [1], in assay [2], in assay [3] and in assay [4] was “inactive” throughout.

Turning to `Cc1cc(=O)oc2cc(O)ccc12`, the Potency result in assay [1], in assay [2], in assay [3] and in assay [4] was “inactive” each time.

With `CCCCCCCCCCCCCC[n+]1ccccc1`, the Potency in assay [1] was 31.7 µM (active); in assay [2] it was 56.4 µM (active); in assay [3], 20 µM (active). For the same compound, the Potency result in assay [4] was “inactive”.

In the case of `Cc1cccc2c1ccc1ccccc12`, the Potency result in assay [1], in assay [2], in assay [3] and in assay [4] was “inactive” in each case.

For `CO[C@@]1(NC(=O)CSCC#N)C(=O)N2C(C(=O)O)=C(CSc3nnnn3C)CS[C@@H]21`, the Potency entry in assay [1], in assay [2], in assay [3] and in assay [4] was “inactive” throughout.

As to `CN1CCC[C@@H]1c1cccnc1`, the Potency result in assay [1], in assay [2], in assay [3] and in assay [4] was “inactive” each time.

Turning to `CC(O)C(CO)C(C)O` (stereo unspecified), the Potency result in assay [1], in assay [2], in assay [3] and in assay [4] was “inactive” throughout.

For the compound `Cc1cc(C(C)(C)C)c(O)c(C)c1CC1=NCCN1`, the Potency entry in assay [1], in assay [2], in assay [3] and in assay [4] was “inactive” each time.
